Inhibition data for 76 molecules are collected here from PubChem BioAssay AID623870 (Broad Institute, 2012).

Hit rate of the full screen: of about 390,000 compounds, about 2,600 (0.67%) were called active.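 The calls were made as follows: active = mean inhibition of replicates at least 50% and at least half of replicates each reaching 50%; inconclusive = half or more replicates reach 50% but mean below 50%; inactive = the rest.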 The full list was thinned out, with actives kept by preference.

For this assay, the target named is Transforming acidic coiled-coil-containing protein 3 (Homo sapiens) (UniProt Q9Y6A5). Put plainly: inhibitors of ARNT PAS-B binding to TACC3 – biochemical, AlphaScreen, single concentration, primary screen (AID 623870).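 Also: 0% = complete ARNT plus TACC3 wells and 100% = ARNT alone without TACC3.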 The settings on record: AlphaScreen His-ARNT PAS-B/GST-TACC3 binding, luminescence; at 9.99 µM; hits give high values; TACC3 fragment carries E629A point mutation. A general note: Bead proximity is the source of the signal in Alpha formats.
Usually inhibition stands for the change of the read-out against control, counted positive when it falls. Turning to `N#CC1=C(N)Oc2c(ccc3cccnc23)C1c1ccncc1` (stereo unspecified), the inhibition is 71.2% (active). `COCC#Cc1ccc2c(c1)O[C@@H](CN(C)Cc1ccccn1)[C@@H](C)CN([C@@H](C)CO)S2(=O)=O`: the inhibition is -0.755% (inactive). Regarding `Cc1ccc(S(=O)(=O)N2CC(C)N(S(C)(=O)=O)C2)cc1` (stereo unspecified), the inhibition was -0.994% (inactive).

Regarding `O=C(C[C@@H]1CC[C@H]2[C@@H](COC[C@H](O)CN2C(=O)Nc2ccc(Cl)cc2)O1)NCC1CC1`, the inhibition was -0.418% (inactive). Take `CCS(=O)(=O)N1CCCCN2[C@@H](CO)[C@@H](c3ccc(-c4ccccc4)cc3)[C@@H]2C1`: the inhibition was -0.151% (inactive). With `C[C@H]1CN([C@@H](C)CO)C(=O)c2cc(C3=CCCCC3)cnc2O[C@H]1CN(C)Cc1ccncc1`, the inhibition is -9.48% (inactive).

With `COCC(=O)N1CC[C@@H]2[C@@H](CO)Nc3ccc(-c4ccc(C(=O)N(C)C)cc4)cc3[C@@H]21`, the inhibition was -12.5% (inactive).

As to `O=c1nc(N/N=C/c2ccco2)cn[nH]1`, the inhibition was 5.23% (inactive). On to `CCOC(=O)C1CCN(C(=O)C2CCN(S(=O)(=O)c3c(C)noc3C)CC2)CC1`, for which the inhibition is 46.8% (active). For the molecule `C[C@@H]1CCCCO[C@H](CN(C)C(=O)CCC(F)(F)F)[C@@H](C)CN([C@@H](C)CO)C(=O)c2cc(NC(=O)c3ccncc3)ccc2O1`, the inhibition is 11% (inactive). Consider `O=C(C[C@@H]1C[C@@H]2c3cc(NS(=O)(=O)c4ccc(F)cc4)ccc3O[C@@H]2[C@H](CO)O1)NCc1ccccc1F`, for which the inhibition is -1.77% (inactive). Regarding `O=C1c2ccccc2-c2ncnc3c(N4CCOCC4)cc(N4CCOCC4)c1c23`, the inhibition was 11.8% (inactive).

For the molecule `COc1ccccc1-c1nnc(NC(=O)c2cccc(N3C(=O)CCC3=O)c2)o1`, the inhibition was 60.7% (active).

With `Cc1ccc(CC2CC(=O)N(c3nc(C)cc(C)n3)C2=O)cc1` (stereo unspecified), the inhibition is -8.57% (inactive). In the case of `O=C(CN1CCOCC1)N[C@@H]1CC[C@@H](CCn2cc(C3CCCCC3)nn2)O[C@@H]1CO` it was 0.304% (inactive); in that of `COc1cc(NC(=O)CSc2ccc(-c3cccnc3)nn2)cc(OC)c1`, -3.2% (inactive); in that of `C[C@@H]1CN([C@@H](C)CO)C(=O)c2cccc(NC(=O)c3nc4ccccc4s3)c2O[C@@H]1CN(C)Cc1ccc(Cl)c(Cl)c1`, -2.22% (inactive). To `COc1cc(-c2nnc(NC(=O)C3=COCCO3)o2)cc(OC)c1OC` belongs 45.2% (active); to `O=C(C[C@H]1CC[C@H]2[C@@H](COC[C@@H](O)CN2Cc2ccccc2F)O1)NCc1ccccc1F`, -10% (inactive).

Consider `CCOC(=O)N1CCN(C(=O)C2CCN(c3ncnc4c3sc3cccc(F)c34)CC2)CC1`, for which the inhibition is -0.287% (inactive). Take `CN(C)c1ccc2c(c1)[C@H]1C[C@H](CC(=O)O)O[C@H](CO)[C@H]1O2`: the inhibition was 22.1% (inactive). `Cc1ccccc1Nc1nc(N)nc(CN2CCN(c3ccccn3)CC2)n1`: the inhibition is 86% (active). Regarding `CCCC#Cc1ccc2c(c1)O[C@@H](CN(C)S(=O)(=O)c1cccc(OC)c1)[C@H](C)CN([C@@H](C)CO)S2(=O)=O`, the inhibition was 4.74% (inactive). Take `CCOc1cccc(/C=N/NC(=S)NCCN2CCOCC2)c1O`: the inhibition is 64.9% (active). Consider `Cc1ccc(-c2ccc(/C=C(\C#N)C(N)=S)o2)c([N+](=O)[O-])c1`, for which the inhibition is 1.03% (inactive). As to `CCC(=O)N(C)C[C@H]1Oc2cc(-c3ccccc3F)ccc2S(=O)(=O)N([C@H](C)CO)C[C@@H]1C`, the inhibition was -1.89% (inactive). Turning to `O=C(NNc1nc(N2CCCC2)nc(N2CCCC2)n1)c1ccccc1`, the inhibition is -2.38% (inactive). Regarding `C#CCOCCOCCOCCNc1nc(N2CCN(C(=O)[C@H](CCCCN)n3cc([C@@H](N)C(C)CC)nn3)CC2)nc(N2CCN(C(=O)[C@H](Cc3ccc(O)cc3)n3cc([C@@H](N)C(C)CC)nn3)CC2)n1` (stereo partly specified), the inhibition is 45.7% (active). On to `Cc1cccc(S(=O)(=O)N[C@H]2CC[C@@H](CCNS(=O)(=O)c3ccccc3F)O[C@H]2CO)c1`, for which the inhibition was 1.77% (inactive). To `O=C(COC(=O)c1ccc(Br)o1)NC12CC3CC(CC(C3)C1)C2` belongs 6.24% (inactive); to `CO[C@H]1CN(C)C(=O)c2ccc(NC(=O)c3ccc4c(c3)OCO4)cc2OC[C@@H](C)NC[C@@H]1C`, -11.2% (inactive). On to `O=C(COC(=O)c1ccc([N+](=O)[O-])o1)NC12CC3CC(CC(C3)C1)C2`, for which the inhibition was 31.3% (active). To `O=C(c1cccc(F)c1)N1CCN(c2ccc([N+](=O)[O-])c3cccnc23)CC1` belongs -1.2% (inactive). As to `C[C@H]1CN([C@@H](C)CO)C(=O)Cc2cc(NS(C)(=O)=O)ccc2O[C@@H]1CN(C)S(=O)(=O)c1cccs1`, the inhibition was -10.4% (inactive). Take `Cc1cc(C(=O)OCC(=O)NCc2ccco2)c(C)n1-c1ccccc1`: the inhibition is -8.94% (inactive). Regarding `C[C@@H]1CN([C@@H](C)CO)C(=O)Cc2cc(NC(=O)Nc3ccc(F)cc3)ccc2O[C@@H]1CN(C)S(=O)(=O)c1ccccc1`, the inhibition was 2.95% (inactive). Regarding `Cn1c(=NC(=O)c2cnccn2)sc2ccccc21`, the inhibition was 50.2% (active). Turning to `CC(=O)N1[C@@H](CO)[C@H](c2ccccc2)[C@@H]1CN(C)C(=O)CN1CCOCC1`, the inhibition was -11.7% (inactive). On to `CC=Cc1ccc2n(c1=O)C[C@H]1[C@H](CO)[C@@H](C(=O)NC3CCCC3)N(Cc3ccncc3)[C@@H]21` (mixture of isomers), for which the inhibition is 7.61% (inactive). In the case of `Cc1ccc(OCC(=O)N2CCN(C(=O)c3cccnc3)CC2)cc1` it was -5.09% (inactive); in that of `CCOC(=O)C1CCN(C(=O)C2CCN(S(=O)(=O)CC)CC2)CC1`, -3.42% (inactive); in that of `COCC(=O)N1[C@H](CNC(=O)c2ccccn2)[C@H](c2ccccc2)[C@@H]1CO`, 0.322% (inactive). In the case of `COCC(=O)Nc1ccc2c(c1)[C@@H]1C[C@H](CC(=O)NCc3ccc(Cl)cc3)O[C@H](CO)[C@@H]1O2`, the inhibition was -8.13% (inactive). Regarding `CCn1cc(/C=C2/SC(=S)NC2=O)c(C)n1`, the inhibition is 23.8% (active). As to `CC(C)(C)Nc1nc(-c2ccccn2)nc2ccccc12`, the inhibition is 93% (active). For the molecule `C[C@@H]1CN([C@H](C)CO)C(=O)c2cc(NC(=O)Nc3ccc4c(c3)OCO4)ccc2O[C@@H]1CN(C)C(=O)Nc1ccc(F)cc1`, the inhibition is 14% (inactive). For `CCOc1ncccc1C(=O)NCCc1ccc(OC)cc1`, the inhibition is 3.87% (inactive). Take `CCC(C)[C@@H](C(=O)N1CCNCC1)n1cc(CCCCN)nn1` (stereo partly specified): the inhibition is 7.8% (inactive). On to `O=C(O)C[C@@H]1C[C@@H]2c3cc(NC(=O)Nc4ccccc4)ccc3O[C@@H]2[C@H](CO)O1`, for which the inhibition is -4.96% (inactive). As for `CC1(c2ccc(Cl)cc2Cl)NC(=O)N(CC(=O)Nc2cccnc2Cl)C1=O` (stereo unspecified), the inhibition is 0.909% (inactive). With `Nc1nnnn1/N=C/c1cccs1`, the inhibition was 3.88% (inactive). To `COc1cc(C2C(C(=O)Nc3ccccc3OC)=C(C)Nc3ncnn32)ccc1O` (stereo unspecified) belongs 7.59% (inactive). In the case of `CN1[C@@H]2c3ccc(-c4cccc(F)c4)c(=O)n3C[C@@H]2[C@@H](CO)[C@@H]1C(=O)NC1CCC1`, the inhibition is -9.74% (inactive). `O=C(CCCN1C(=O)c2cccc3cccc(c23)C1=O)N1CCN(Cc2ccc3c(c2)OCO3)CC1`: the inhibition is -11.4% (inactive). Consider `COc1cc(Cl)cc(C2NC(=O)NC(C)=C2C(=O)NCc2ccccc2)c1O` (stereo unspecified), for which the inhibition was -0.141% (inactive). In the case of `CO[C@H]1CN(C)C(=O)c2cc(NS(=O)(=O)CC(F)(F)F)ccc2OC[C@@H](C)N(C(=O)c2ccc3c(c2)OCO3)C[C@@H]1C`, the inhibition was 8.14% (inactive). Consider `COc1ccc(NC(=O)N2C[C@H](O)COC[C@H]3O[C@@H](CC(=O)N4CCN(C)CC4)CC[C@@H]32)cc1`, for which the inhibition was 0.747% (inactive). In the case of `CN(C[C@@H]1[C@H](c2ccccc2)[C@@H](CO)N1Cc1ccccn1)S(C)(=O)=O` it was 29.6% (inactive); in that of `O=C([C@H]1[C@H](CO)[C@H]2Cn3c(ccc(-c4ccccc4)c3=O)[C@@H]1N2Cc1cccnc1)N1CCOCC1`, 42.2% (inactive); in that of `C[C@@H]1CCCCO[C@H](CN(C)Cc2ccc(Cl)c(Cl)c2)[C@H](C)CN([C@@H](C)CO)C(=O)c2cc(NC(=O)C3CCCCC3)ccc2O1`, -6.84% (inactive). In the case of `COc1ccc(-c2ccc3c(c2)[C@H]2[C@H](CCN2C(=O)c2ccc4c(c2)OCO4)[C@@H](CO)N3)cc1` it was 2.52% (inactive); in that of `C[C@H](CO)N1C[C@H](C)[C@H](CN(C)C(=O)Nc2cccc3ccccc23)Oc2ccc(NS(C)(=O)=O)cc2C1=O`, -5.79% (inactive); in that of `CC(=O)Nc1cccc(C(=O)OCC(=O)Nc2nnc(-c3ccccc3)o2)c1`, 55.1% (active). For the molecule `COc1ccc(S(=O)(=O)N(C)C[C@@H]2OCc3ccccc3-c3ccccc3C(=O)N([C@@H](C)CO)C[C@@H]2C)cc1`, the inhibition is -0.955% (inactive). To `O=C(CCCO)N/N=C/c1cc(Br)ccc1O` belongs 80.7% (active); to `O=C(N[C@@H]1CC[C@@H](CCn2cc(-c3ccccn3)nn2)O[C@@H]1CO)c1ccccc1`, 40.7% (inactive); to `C[C@@H]1CN([C@H](C)CO)C(=O)Cc2cc(NC(=O)CCC(F)(F)F)ccc2O[C@@H]1CN(C)CC1CCCCC1`, 2.83% (inactive). For `COc1ccccc1Nc1nc(N)nc(CSC(=S)N2CCOCC2)n1`, the inhibition is 0.944% (inactive).

For the molecule `CN(C)C(=O)C[C@@H]1CC[C@@H](NS(=O)(=O)c2ccccc2)[C@H](CO)O1`, the inhibition was 1.05% (inactive).

Regarding `COc1ccc(Cc2nnc(N/N=C/c3ccccc3O)[nH]c2=O)cc1OC`, the inhibition was 58.3% (active). On to `CCN(CC)c1ccc(/C=N/Nc2nc(C)cc(C)n2)c(O)c1`, for which the inhibition was 69.4% (active). On to `O=C(Nc1cc(F)ccc1F)N1C[C@H]2[C@@H](c3ccccc31)[C@@H](CO)N2CC1CCCC1`, for which the inhibition is -1.12% (inactive). As for `Cc1cccc(-c2ccc([C@@H]3[C@@H](CO)N4CCCCN(S(=O)(=O)c5cccs5)C[C@H]34)cc2)c1`, the inhibition is 14.3% (inactive). Take `Cc1ccccc1CSc1nnc(-c2ccccn2)n1N`: the inhibition is 54.4% (active).

On to `COc1ccc2ccccc2c1CNCc1ccccn1`, for which the inhibition is 55.2% (active).

With `CC1=NNC(=O)C1CC(=O)N/N=C/c1ccncc1` (stereo unspecified), the inhibition is 3.25% (inactive).
